Measured values from PubChem BioAssay (NCI).
Compounds without any hit were thinned out: in the full panel of roughly 83,000, 20% have a hit.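 Values shown are percent growth following 48 h exposure of cells in 96-well plates to a single concentration of compound; below 10 was considered active.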 A number with no mark means an inactive call. Calls of active or inactive are those of the source.

Key:
Test in all cases: NCI-60 one-dose screen, 48 h (100 = growth as untreated, 0 = no growth, -100 = all killed)
Details in all cases: 10 µM unless noted
NCI-H23 lung = system: NCI-H23 lung
NCI-H226 lung = system: NCI-H226 lung
NCI-H322M lung = system: NCI-H322M lung
HOP-62 NSCLC = system: HOP-62 NSCLC
NCI-H460 lung = system: NCI-H460 lung
HOP-92 NSCLC = system: HOP-92 NSCLC
NCI-H522 lung = system: NCI-H522 lung
A549/ATCC NSCLC = system: A549/ATCC NSCLC
786-0 renal = system: 786-0 renal
COLO 205 colon = system: COLO 205 colon
DU-145 prostate = system: DU-145 prostate
K-562 leukemia = system: K-562 leukemia
MALME-3M melanoma = system: MALME-3M melanoma
MDA-MB-231 breast = system: MDA-MB-231 breast
RXF 393 renal = system: RXF 393 renal
SF-268 CNS = system: SF-268 CNS
SF-295 CNS = system: SF-295 CNS
UACC-257 melanoma = system: UACC-257 melanoma
M14 melanoma = system: M14 melanoma
SF-539 CNS = system: SF-539 CNS

SMILES | growth (NCI-H23 lung) | growth (NCI-H226 lung) | growth (NCI-H322M lung) | growth (HOP-62 NSCLC) | growth (NCI-H460 lung) | growth (HOP-92 NSCLC) | growth (NCI-H522 lung) | growth (A549/ATCC NSCLC) | growth (786-0 renal) | growth (COLO 205 colon) | growth (DU-145 prostate) | growth (K-562 leukemia) | growth (MALME-3M melanoma) | growth (MDA-MB-231 breast) | growth (RXF 393 renal) | growth (SF-268 CNS) | growth (SF-295 CNS) | growth (UACC-257 melanoma) | growth (M14 melanoma) | growth (SF-539 CNS)
C=C1CC[C@@H]2[C@](C)(COC(C)=O)[C@H](OC(C)=O)CC[C@@]2(C)[C@@H]1CC(Nc1ccc(S(=O)(=O)Nc2ccc(Cl)nn2)cc1)C1=CCOC1=O (stereo partly drawn) | 58.2% | -10% (active) | 57% | 47.9% | 14.5% | 69.8% | -34.5% (active) | 61.6% | 58.8% | 18% | 40.2% | 6.81% (active) | 55.3% | 23.8% | -13.4% (active) | 43.3% | 92.8% | 44% | 10.7% | 
O=c1c2cccc3c(Nc4c(F)cccc4F)ccc(c32)c2nc3ccccc3n12 | 85.8% | 75.1% | 86.8% | 85.6% | 72.7% | 64.2% | 83% | 82.4% | 100% | 84.9% | 104% | 84.9% | 93.8% | 82.1% | 116% | 97.8% |  |  | 100% | 100%
O=S(=O)(NCCCNc1cc(-c2cn(-c3ccccc3)nc2-c2ccccc2)ccn1)c1ccc(C(F)(F)F)cc1 | 58.7% | 54.3% | 66.8% | 82% | 50.7% | 32.2% | 72.1% | 40.9% | 29% | 33.1% | 75.9% | 15.8% | 70% | 52.5% | 48% | 58.2% | 38.8% |  | 53.1% | 
CCN(CC)CCCC(C)N/C(=C1\C(=O)NC(=O)\C1=C(/NC(C)CCCN(CC)CC)c1cccc(OC)c1)c1cccc(OC)c1 (stereo not drawn) | -22% (active) | -21.3% (active) | -49.6% (active) | -6.86% (active) | -38.1% (active) | -1.22% (active) | -74.9% (active) | -52.9% (active) | 9.02% (active) | -62.9% (active) | 4.62% (active) | -24.6% (active) | -84.2% (active) | -50.9% (active) | -20.8% (active) | -24% (active) |  |  | -75.1% (active) | -80.6% (active)
CCCCCN(CCCCC)CCC[C@@H](C)[C@H]1CC[C@H]2[C@@H]3[C@H](OCCCN)C[C@@H]4C[C@H](OCCCN)CC[C@]4(C)[C@H]3C[C@H](OCCCN)[C@]12C | 49.2% | 75.2% | 24.6% | 48.3% | 45.2% | 50% | 28.8% | 55.2% | 61.1% | 52.1% | 76.5% | -19.4% (active) | 62.2% | 37% | 87.1% | 87.5% |  |  | 42.8% | -21.9% (active)
O=C(/C=C/c1cc2ccccc2[nH]c1=O)/C=C/c1cc2ccccc2[nH]c1=O | -41.6% (active) | -30.3% (active) | 86.9% | 0.443% (active) | -36.7% (active) | 68.7% | -51.1% (active) | -8% (active) | -59.5% (active) | -11.6% (active) | 10.1% | 1.78% (active) | -24.8% (active) | -6.36% (active) | -91.8% (active) | -36% (active) | 4.04% (active) | -31.9% (active) | -45.4% (active) | 
CCCCCCCCCCCCCCCCNCCC[C@@H](C)[C@H]1CC[C@H]2[C@@H]3[C@H](OCCCN)C[C@@H]4C[C@H](OCCCN)CC[C@]4(C)[C@H]3C[C@H](OCCCN)[C@]12C | -39.7% (active) | -1.42% (active) | -76.8% (active) | -49.5% (active) | -45.5% (active) | -33.2% (active) | -43.6% (active) | -58% (active) | -43.1% (active) | -40.8% (active) | -82.2% (active) | -34.7% (active) | -60.7% (active) | -98.2% (active) | -41.2% (active) | -38.2% (active) |  |  | -28.7% (active) | -68% (active)
COC(=O)[C@@H]1CC[C@]2(C)[C@H](CC[C@@H]3O[C@@]32C)[C@@]1(C)CC(=O)c1ccoc1 | 98.5% | 91.8% | 102% | 95.1% | 101% | 93.3% | 80.4% | 83.3% | 107% | 113% | 112% | 100% | 97.7% | 88.3% | 111% | 103% | 104% | 88.4% | 108% | 
O=C1c2cccnc2C(=O)c2c1c(C(=O)OCCN1CCOCC1)c1ccccn21 | -38.4% (active) | -28.4% (active) | -55.4% (active) | -34% (active) | -31.2% (active) | 8.96% (active) | -30.2% (active) | -48.7% (active) | 2.64% (active) | -53.5% (active) | -20.3% (active) | -16% (active) | -64.8% (active) | 9.01% (active) | 10.7% | 13% | -47% (active) | -47% (active) | -58.7% (active) | 
c1c2c(cc3c1OCO3)Cc1cc3c(cc1Cc1cc4c(cc1C2)OCO4)OCO3 | 109% | 105% | 109% | 109% | 104% | 96.7% | 94.2% | 91.6% | 110% | 114% | 121% | 117% | 116% | 116% |  | 111% | 95.8% | 84.6% | 104% | 97.9%
CC#Cc1nc2ccccc2c(=O)[nH]1 | 80.6% | 64.5% | 104% | 58.3% | 73% | 92.7% | 52.6% | 72.2% | 42% | 78.7% | 84.7% | 37.8% | 65.5% | 26.7% |  | 53.7% | 87.2% | 48.2% | 51.9% | 35.6%
NC(CC(=O)O)C(=O)OCc1ccccc1 (stereo not drawn) | 104% | 95.1% | 84.2% | 86.7% | 103% | 86.3% | 84.3% | 105% | 98.6% | 106% | 109% | 106% | 81.1% | 105% |  | 100% | 93.3% | 89.2% | 104% | 93.4%
COC1C/C(=N\O)C2OC(c3ccccc3)OCC2O1 (stereo not drawn) | 101% | 103% | 99.9% | 114% | 112% | 90.7% | 97.3% | 88.3% | 104% | 107% | 109% | 97.3% | 100% | 105% |  | 109% |  | 68.1% | 104% | 101%
Cc1cc(Nc2nc(N3CCN(C)CC3)nc3ccccc23)n[nH]1 | 91.6% | 81.6% | 86.4% | 81.4% | 69.6% | 59.8% | 41.2% | 65.2% | 59.8% | 58% | 88% | 57% | 69% | 83.2% |  | 67% | 74.4% | 82.9% | 50.8% | 76.3%
CCCCCCCCCCCCS(=O)CC(C)O (stereo not drawn) | 115% | 110% | 119% | 96.1% | 111% | 90.2% | 95.3% | 93% | 102% | 110% | 126% | 103% | 116% | 104% |  | 139% | 100% | 94.7% | 107% | 97.2%
CCc1ccccc1NC(=O)c1sc2nc3c(cc2c1N)C(=O)CCC3 | 38.2% | 67.3% | 46.3% | 35.5% | 6.42% (active) | 84.8% | -11.6% (active) | 21.5% | 35.1% | -7.87% (active) | 2.55% (active) | 11% | 60.8% | 36.6% |  | 40.4% | -3.21% (active) | 65% | 15.1% | -1.47% (active)
